High-throughput results deposited in PubChem by National Center for Advancing Translational Sciences (NCATS).
The list is not random: actives were taken first. Their share in the collection is about 1.9%.
HTT cytoprotect: Huntington cell model cytoprotection by ATP luminescence | 230,000 tested, 0.14% active | Potency, µM (highest dose often 56.4 µM), without a hit: cytoprotection (ATP increase), hits mostly activators | AID 1471 | PC12 HTT-Q103 induced, cytoprotection, ATP luminescence, 40 h; further: % of control where 0% means no effect; nearly all actives have a fitted effect of over 45% in size
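Stable PC12 Q103-GFP cells in serum-supplemented, phenol red-free DMEM; induction by tebufenozide at 100 nM final; compound dose series; cell viability quantified luminescently from ATP.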
ERK EGF inh: blocks ERK signaling stimulated by EGF. HEK293-V1b, EGF-stimulated phospho-ERK AlphaScreen. Potency, µM (doses to about 11.5 µM), for the others: at the top dose activity change, negative = inhibition, most hits filed as inhibitors. 130,000 tested, 0.41% active;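 further: plate controls were stimulated vehicle wells for no effect and unstimulated vehicle basal for full effect; nearly all actives have a fitted effect of over 55% in size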
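In this qHTS, HEK293 cells with stable type-1 vasopressin (V1b) receptor were exposed to compound at 37C for 30 min, stimulated 5 min with EGF at 25 nM, lysed, and probed for phospho-ERK by AlphaScreen.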
NPSR antag: blocks cAMP signaling of the human neuropeptide S receptor; Potency, µM (highest dose often 38.3 µM), for inactives: at the highest dose activity change, negative = inhibition, hits mostly inhibitors; CHO-NPSR cells, cAMP TR-FRET, antagonist mode; Q6W5P4; 220,000 tested, 1% active; AID 1461; further: on the % scale 0 is the no-effect control and ±100 the full control effect; nearly all actives have a fitted effect of over 50% in size
Target sequence (Q6W5P4 whole entry, looked up): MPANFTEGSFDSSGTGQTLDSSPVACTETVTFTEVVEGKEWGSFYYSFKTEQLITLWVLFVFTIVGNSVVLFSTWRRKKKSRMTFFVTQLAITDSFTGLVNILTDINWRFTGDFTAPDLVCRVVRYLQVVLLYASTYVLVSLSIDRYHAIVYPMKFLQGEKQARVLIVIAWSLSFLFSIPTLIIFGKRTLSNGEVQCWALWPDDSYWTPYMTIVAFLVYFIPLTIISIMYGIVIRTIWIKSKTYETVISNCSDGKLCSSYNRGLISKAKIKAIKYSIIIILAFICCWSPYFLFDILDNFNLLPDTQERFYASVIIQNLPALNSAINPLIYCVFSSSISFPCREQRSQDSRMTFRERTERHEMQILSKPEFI
HTT aggregate: reduces HttQ103-GFP aggregates in PC12 cells; AID 1688; 220,000 tested, 1.1% active; Potency, µM (series often up to 46.1 µM), for inactives: at the top dose activity change, negative = inhibition, usual class: inhibitors; PC12 HttQ103-GFP aggregates, Acumen cytometry, 40 h; further: on the % scale 0 is the no-effect control and ±100 the full control effect; nearly all actives have a fitted effect of over 60% in size
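Quantitative HTS on tebufenozide-induced (100 nM) PC12 cells stably expressing polyQ103 Huntingtin exon 1–GFP. Reduction of bright GFP aggregates, detected by laser scanning cytometry after lysis, identified actives across the titration.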
IMPase Li inh: IMPase inhibition in cells with lithium potentiation. Potency, µM (series often up to 59.4 µM), for the others: at the top dose activity, negative = IMPase inhibition, usual class: inhibitors. 210,000 tested, 0.35% active. CHO-M1 cells, IP1 TR-FRET (IP-One), carbachol + lithium;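 further: IP1 builds up when IMPase is blocked and the TR-FRET signal falls; plate controls were basal vehicle for no effect and high inhibitor control for full effect; nearly all actives have a fitted effect of over 50% in size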
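Test compounds were applied to CHO-M1 cells previously cultured for 16–30 h at 2000 per well. A small lithium amount accompanied them; after 30 min at 37C, IP1 was quantified by TR-FRET.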
Active calls of the source: *; ? = inconclusive; nt = no result given; [ ] = remark or other dose. The call rests on the fitted dose curve; in most records, active means well fitted curve in the direction sought with a large enough effect; inconclusive means small, poorly fitted or top-dose-only effect, or another doubt; inactive means no such curve, though single readings can be large; an effect the other way counts as inactive or inconclusive. Potency means the concentration at half of the fitted maximal effect.

SMILES	HTT cytoprotect	ERK EGF inh	NPSR antag	HTT aggregate	IMPase Li inh
COc1cccc(-c2nc(N3CCCC3)c3ccccc3n2)c1O	-25%[10 µM]	-13%[57.5 µM]	31%	-13%[9.22 µM]	nt
CCc1ccc(NC(=O)CSc2nc3cc(C(=O)OC)ccc3c(=O)n2CC2CCCO2)cc1 (centres undefined)	-24%	nt	-4%[46.1 µM]	6%	14µM*
COC(=O)c1ccc2c(c1)C(C)(C)C(/C=C/c1ccc(OC)c(OC)c1OC)=[N+]2C	-90%	nt	10µM*	11µM*	9%[38.3 µM]
CC1=C(C(=O)Nc2ccccc2)C(c2ccc(C)o2)n2c(s/c(=C\c3ccco3)c2=O)=N1 (centres undefined)	-17%[0.074 µM]	nt	13µM*	?	30%[38.3 µM]
CCOC(=O)c1sc(=NC(=O)c2ccc(S(=O)(=O)N(C)c3ccccc3)cc2)n(C)c1C	-39%	4%	3.2µM*	5%	-1%
CCC(CC)C(=O)Nc1cccc(S(=O)(=O)c2cccc(NC(=O)C(CC)CC)c2)c1	17%	nt	11%[46.1 µM]	-2%[9.22 µM]	11µM*
Cc1ccc(S(=O)(=O)Nc2ccc(-c3nc4cc(NS(=O)(=O)c5ccc(C)cc5)ccc4o3)cc2)cc1	-65%	nt	10µM*	17%[9.22 µM]	6%[38.3 µM]
O=[N+]([O-])c1ccc(N/N=C/c2c[nH]c3ccccc23)c(S(=O)(=O)Nc2ccc(Cl)cc2)c1	-7%	nt	16µM*	?	28%[38.3 µM]
CN1CCN(c2ncc3nc(CCc4ccccc4)c(=O)n(CCC#N)c3n2)CC1	5%	8%	nt	nt	5%
CC(C)NC(=O)c1cc(C(=O)c2cc(Cl)ccc2O)coc1=N	-9%	nt	-23%[46.1 µM]	7.9µM*	20%[38.3 µM]
Cc1ccc(NS(=O)(=O)c2ccc(Cl)c(C(=O)Nc3ccccc3-c3nc4ccccc4[nH]3)c2)cc1C	-27%[10 µM]	1%	-31%	11µM*	0%
CCCCCCCC(=O)OCCOC(=O)CCCCCCC	nt	nt	nt	nt	-3%
COc1cc2c(C#N)c(N3CCN(C)CC3)nc(N)c2c(N)n1	-20%	nt	-2%[46.1 µM]	-33%	-12%[38.3 µM]
Cc1ccc(CNC(=O)C2CCC(CNc3nc(=S)[nH]c4ccccc34)CC2)cc1 (centres undefined)	-19%[10 µM]	-1%	-33%	-28%	10%
CC1=C(C(=O)OCc2ccc3c(c2)OCO3)C(c2ccc(O)c([N+](=O)[O-])c2)NC(=O)N1 (centres undefined)	nt	-1%	-24%	7.1µM*	0%
Cc1ccc(NC(=O)Nc2cccnc2)cc1NC(=O)Nc1cccnc1	6%[10 µM]	11%[57.5 µM]	50%	3%[9.22 µM]	nt
Cc1ccccc1-c1nc(Nc2ccncc2)c2ccccc2n1	-39%	nt	nt	nt	?
O=C(Cn1cnc2sc(-c3ccccc3)cc2c1=O)NCCc1ccccc1	-6%[10 µM]	nt	-15%[46.1 µM]	-27%	28µM*
CCCC1(C(=O)OC)C=C2C(=C(c3ccccc3)C(=O)C2C)CN1 (centres undefined)	-48%	-6%	nt	nt	-3%
Nc1ncnc(N2CCc3ccccc32)c1[N+](=O)[O-]	-7%	-2%	19%	2.5µM*	6%
Cc1ccc(-c2cc(C(F)F)n3ncc(C(=O)Nc4c(C)nn(Cc5ccccc5Cl)c4C)c3n2)cc1	-96%	nt	4µM*	?	38%[38.3 µM]
CC1CC2C3CCC4=CC(=O)C=C[C@@]4(C)[C@]3(F)C(O)C[C@]2(C)[C@]1(O)C(=O)COP(=O)(O)O (some centres undefined)	-75%	nt	nt	nt	2%
O=c1c2ccccc2nc(-c2ccc(Cl)c(Cl)c2)n1O	-1%[10 µM]	nt	-4%[46.1 µM]	?	8%[38.3 µM]
CCOC(=O)c1cc(C(=O)OCC)c2cc(Br)ccc2n1	1%	nt	-11%[46.1 µM]	-8%	10µM*
C=C(C)COc1ccc(-c2[nH]ncc2-c2ccc(Br)cc2)c(O)c1	nt	?	?	?	7%
SMILES	HTT cytoprotect	ERK EGF inh	NPSR antag	HTT aggregate	IMPase Li inh
Cc1cccc(CNc2cc(-c3ccc(C(=O)N(C)C)cc3)ncn2)c1	0%	17%	nt	nt	-4%
CC1Cc2c(-c3ccccc3)nc3c(c2CO1)CN(CCOc1ccccc1)CC3 (centres undefined)	-60%[10 µM]	nt	nt	nt	nt
N#CC(c1cccc(Cl)c1)c1ccc2c(C(F)(F)F)cc(C(F)(F)F)nc2n1 (centres undefined)	-98%	nt	10µM*	0.89µM*	38%[38.3 µM]
CCC(=O)NC1CCc2cccc(OC)c2C1 (centres undefined)	-29%	nt	nt	nt	-6%
CCCCCCCCCCCCCCCC(=O)NC[C@@H](COP(=O)([O-])OCC[N+](C)(C)C)OCC	2%[1.9 µM]	nt	nt	nt	nt
CCCCCOP(=O)(OCCCCC)C1(NS(=O)(=O)c2ccccc2)C=CC(=O)c2ccccc21 (centres undefined)	-1%	nt	10µM*	4%	nt
CCOC(=O)C1=C(O)C(=O)N(c2ccc(S(N)(=O)=O)cc2)C1c1ccc([N+](=O)[O-])cc1 (centres undefined)	-4%[10 µM]	7%[57.5 µM]	2%	-3%[9.22 µM]	nt
CCCCC[C@H](O)/C=C/C=C\C=C\[C@@H](O)C/C=C\CCCC(=O)O	26%	7%	nt	nt	17%
C=C1CC[C@H](O)C/C1=C/C=C1\CCC[C@]2(C)[C@@H]([C@H](C)CCCC(C)(C)O)CC[C@@H]12	?	10%	nt	-21%	12%
N#CCCn1c(=O)c(-c2ccc(Cl)cc2)nc2cnc(Oc3cccc(Cl)c3)nc21	-30%	-5%	nt	nt	11µM*
C=CC[C@@H]1C=C[C@H](O/N=C(\C)CCN2CCc3nc(CC)c(CC)cc3C2)[C@H](CO)O1	-2%[10 µM]	nt	nt	nt	nt
CCn1c2ccccc2c2nnc(SCC(=O)Nc3cc(C)on3)nc21	19%[10 µM]	nt	-22%[46.1 µM]	14%	11µM*
CC(=O)NC1=C(NC2CCS(=O)(=O)C2)C(=O)c2ccccc2C1=O (centres undefined)	-34%[10 µM]	26%	19%	-10%	-8%
CCCCCC(=O)Nc1cc2[nH]c(=O)cc(COC)c2cc1C	-16%	nt	-11%[46.1 µM]	10%	11µM*
COc1ccc(CC(=O)N2CCN(c3ccccn3)CC2)cc1OC	15%	nt	-9%[46.1 µM]	-1%	19%[38.3 µM]
Cc1ccc(S(=O)(=O)CC2CSc3nc(N)cc(=O)n32)cc1 (centres undefined)	3%[0.074 µM]	nt	-18%[46.1 µM]	7%	-13%[38.3 µM]
Cc1nn(Cc2ccc(Cl)c(Cl)c2)c(C)c1NC(=O)c1cc(CC(C)C)on1	15%	nt	?	10µM*	33%[38.3 µM]
N#CC(C#N)=C(N)/C(C#N)=C/c1ccc2[nH]ccc2c1	-8%	nt	nt	nt	-23%
O=S(=O)(Nc1nc2ccccc2nc1NCc1ccco1)c1ccccc1	15%[0.074 µM]	nt	-9%[46.1 µM]	9%	15%[38.3 µM]
O=C1c2cccc(Sc3ccccc3)c2C(=O)c2c(Sc3ccccc3)cccc21	21%[10 µM]	7.1µM*	-2%	-2%[9.22 µM]	nt
CN1CCN(c2ncc3nc(-c4cccc(C#N)c4)c(=O)n(C[C@H]4CCCO4)c3n2)CC1	-42%	nt	nt	nt	0%
Cc1ccc2c(CSc3nc4nc(C)cc(C)n4n3)cc(=O)oc2c1	-16%	nt	10µM*	0%	nt
CCN1/C(=C/c2ccc3ccccc3[n+]2CC)C=Cc2ccccc21	-55%[10 µM]	nt	7.9µM*	3.2µM*	56%[38.3 µM]
CCCCN1C(=O)/C(=C/C=C2\N(C)c3ccccc3C2(C)C)SC1=S	-34%	nt	-9%[46.1 µM]	13µM*	10%[38.3 µM]
N#CC1=C2SCN(c3ccccc3)CN2C(=O)CC1c1c(Cl)cccc1Cl (centres undefined)	-23%	nt	-12%[46.1 µM]	6%	16%[38.3 µM]
COc1ccc(-c2c3c([nH]c(=S)c2C#N)CCC3)cc1	4%[10 µM]	nt	1µM*	3%	7.9µM*
